Measurements published in PubChem BioAssay.

Each compound was assayed against Pro-neuregulin-1, membrane-bound isoform (Homo sapiens) (UniProt Q02297) (assay: small molecules binding neuregulin-1 protein – biochemical, small-molecule microarray, fluorescence 635/667, psychiatric disease protein project, primary screen (AID 1075;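 note: score combines 667 nm spot fluorescence with signal to noise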)). Settings: NRG1 binding, 635 nm fluorescence, higher = more signal.
Sequence of Pro-neuregulin-1, membrane-bound isoform (Homo sapiens) (Q02297 whole entry, looked up, canonical isoform): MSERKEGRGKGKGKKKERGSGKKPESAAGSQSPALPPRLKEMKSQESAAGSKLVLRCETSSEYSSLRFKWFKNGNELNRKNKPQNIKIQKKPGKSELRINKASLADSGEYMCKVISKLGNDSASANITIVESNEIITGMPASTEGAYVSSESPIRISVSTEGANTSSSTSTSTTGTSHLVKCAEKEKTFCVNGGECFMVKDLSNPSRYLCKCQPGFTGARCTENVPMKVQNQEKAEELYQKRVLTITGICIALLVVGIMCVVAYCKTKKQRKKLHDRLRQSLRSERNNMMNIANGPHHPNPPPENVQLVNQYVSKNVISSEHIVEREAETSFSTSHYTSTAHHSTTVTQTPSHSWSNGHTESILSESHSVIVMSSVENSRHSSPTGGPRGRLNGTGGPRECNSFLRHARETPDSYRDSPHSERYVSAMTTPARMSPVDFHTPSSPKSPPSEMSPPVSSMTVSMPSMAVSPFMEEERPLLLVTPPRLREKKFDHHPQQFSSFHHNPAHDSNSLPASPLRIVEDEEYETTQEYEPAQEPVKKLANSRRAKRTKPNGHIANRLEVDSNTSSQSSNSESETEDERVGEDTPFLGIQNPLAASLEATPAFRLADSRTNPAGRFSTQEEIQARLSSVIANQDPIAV

Compound	composite z-score
C[C@@H]1CCC2C(=O)N(Cc3ccccc3)C[C@@H](O)CN2[C@H]1c1ccc(Br)cc1 (stereo not given in full)	0.0596
CCOC(=O)CCN1C(=O)[C@H]2[C@H]3[C@H](O)[C@H](O)CC(=O)[C@H]3CC[C@H]2C1=O	0.217
C#CCCCON=C1C[C@@H](O)[C@@H](O)[C@@H]2[C@@H]3C(=O)N(CCC(=O)OCC)C(=O)[C@@H]3CC[C@@H]12	0.107
O=C1[C@H]2[C@H]3[C@H](O)[C@H](O)CC(=NOCc4ccccc4)[C@H]3CC[C@H]2C(=O)N1C[C@@H]1CCCO1	0.512
C#CCCCON=C1C[C@@H](O)[C@@H](O)[C@@H]2[C@@H]3C(=O)N([C@@H](C)c4ccccc4)C(=O)[C@@H]3CC[C@H]12	0.233
CCOC(=O)[C@H](Cc1ccccc1)NC(=O)CCC1CC(OC(=O)NCc2ccc3c(c2)OCO3)CC2(CCCC(COC(=O)NCc3cccc(C(F)(F)F)c3)O2)O1 (stereo not given in full)	0.0527
C=CC[C@@H]1C=C[C@H](ON=C(C)CCN2CCc3nc(CC)c(CC)cc3C2)[C@@H](CO)O1	-0.21
O=C1C2C=CC(C(O)c3ccc([N+](=O)[O-])cc3)N(Nc3ccc([N+](=O)[O-])cc3)C2C(=O)N1c1ccccc1 (stereo not given)	1.55
CC(C)[C@H](NC(=O)OC(C)(C)C)[C@@H](O)CC(=O)OC(C)(C)C	-0.739
NCCCCCNC(=O)[C@@H]1C[C@@H]2C(=O)N3CCC[C@H]3C(=O)N2[C@@H]1c1cccc(OCCO)c1	1.86
COC(=O)CC=C[C@H](C)[C@@H](OCc1ccccc1Br)C(C)C	-0.252
COc1ccc([Si](C)(C)[C@H]2[C@H](CCO)O[C@@]3(C(=O)N(Cc4cccc(NC(=O)[C@H](C)O)c4)c4ccccc43)[C@@H]2C)cc1	0.84
CCOC(=O)CCN1C(=O)[C@H]2[C@H]3[C@H](O)C=CC(=O)[C@@H]3CC[C@H]2C1=O	0.262
CCN1C(=O)[C@H]2[C@H]3[C@H](O)[C@H](O)CC(=NOC[C@@H](C)[C@H](OCc4ccccc4)C(C)C)[C@@H]3CC[C@H]2C1=O	1.24
CO[C@H]1COC(=O)[C@H](C)COC(=O)CC=C[C@@H](C)[C@H](OC)COC(=O)CC=C[C@@H]1C	-0.481
C=C(CCCC)C(=O)CC[C@@H](OC(C)=O)c1cccc(OCCO)c1	0.25
C[C@H](c1ccccc1)N1C(=O)[C@H]2[C@@H]3C(=CC[C@H]2C1=O)C(=O)[C@H]1O[C@H]1[C@H]3O	-0.198
CC(C)CON=C1C[C@@H](O)[C@@H](O)[C@@H]2[C@@H]3C(=O)N(C[C@@H]4CCCO4)C(=O)[C@@H]3CC[C@H]12	-0.0414

Compound	composite z-score
CCOC(=O)C1=CC[C@H]2C(=O)N(CC)C(=O)[C@@H]12	0.98
C#CCCCON=C1C[C@@H](O)[C@@H](O)[C@@H]2[C@@H]3C(=O)N(c4cccc(Oc5ccccc5)c4)C(=O)[C@@H]3CC[C@@H]12	1.44
CC(CCN1CCc2nc(-c3ccccc3)c(-c3ccccc3)cc2C1)=NOC(C)CN1CCCCc2nc(C)c(C)cc21 (stereo not given)	0.657
CCOC(=O)[C@H](CC(C)C)NC(=O)CCC1CC(OC(=O)NCc2cccc3ccccc23)CC2(CCCC(COC(=O)NCCc3ccccc3OC)O2)O1 (stereo not given in full)	0.174
COc1cccc([C@@H]2Oc3ccc(Br)cc3C(=O)[C@H]2O)c1	0.297
CS(=O)(=O)CCOC(=O)C1=CC(CCCO)=CC(c2cccs2)N(Cc2cccc(OC(F)(F)F)c2)C=C1C(=O)OCCS(C)(=O)=O (stereo not given)	1.8
NC(=O)NCC#Cc1ccc2c(c1)[C@]1(C(=O)N2)[C@H](c2ccc(O)cc2)N2[C@H](c3ccccc3)[C@H](c3ccccc3)OC(=O)[C@H]2[C@@H]1C(=O)N1CCCCCCC1	0.467
O=C(CS)NCCCCCNC(=O)[C@H]1C[C@H]2C(=O)N3CCC[C@H]3C(=O)N2[C@H]1c1cccc(OCCO)c1	0.665
CO[C@H]1COC(=O)[C@H](C)NC(=O)[C@@H](C)COC(=O)CC=C[C@@H]1C	-0.194
C=CCOC(=O)[C@H]1[C@@H]2C(=O)O[C@@H](c3ccccc3)[C@@H](c3ccccc3)N2[C@@H](c2ccc(OCCOC(=O)[C@H]3C[C@H]4C(=O)N5CCC[C@H]5C(=O)N4[C@H]3c3cccc(OCCO)c3)cc2)[C@]12C(=O)Nc1ccc(I)cc12	2.91
CCN1C(=O)[C@H]2[C@H]3[C@H](O)[C@H](O)CC(=NOCC=C(C)CCC=C(C)C)[C@H]3CC[C@H]2C1=O	0.65
CC(C)[C@@H](OCc1ccccc1)[C@H](C)C=NOC[C@@H](C)[C@H](OCc1ccccc1)C(C)C	0.106
CC=CC1=C(CO)[C@H](O)[C@H]2O[C@H]2[C@H]1O	-0.157
COc1ccc(COC(=O)NN=C2C[C@@H](O)[C@@H](O)[C@@H]3[C@@H]4C(=O)N(Cc5ccc6c(c5)OCO6)C(=O)[C@@H]4CC[C@@H]23)cc1	-0.424
CN1C(=O)C2C=CC(C(O)c3ccc(I)cc3)N(NC(=O)OC(C)(C)C)C2C1=O (stereo not given)	1.69
COc1ccc(COC(=O)NN=C2C[C@@H](O)[C@@H](O)[C@@H]3[C@@H]4C(=O)N(c5ccc(F)cc5F)C(=O)[C@@H]4CC[C@@H]23)cc1	0.0565
CCOC(=O)[C@H](CC(C)C)NC(=O)CCC1CC(OC(=O)NCCc2ccc(F)cc2)CC2(CCCC(COC(=O)NCc3ccccc3)O2)O1 (stereo not given in full)	1.13
